# Source: PubChem (NMMLSC)
# RGS8-Gao = regulators of human RGS8-Galphao interaction | response (percent of control binding), % at 10 µM | multiplexed bead flow cytometry, RGS8-Galphao binding; actives lie on both sides | hit rate 0.34% among 220,000 | AID 1423; in the data active = response below about 60% or above about 140%; inactive = in between;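 note: Galphao activated as the GDP aluminium fluoride complex binding bead-coupled RGS8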
# Target sequence (P09471 whole entry, looked up): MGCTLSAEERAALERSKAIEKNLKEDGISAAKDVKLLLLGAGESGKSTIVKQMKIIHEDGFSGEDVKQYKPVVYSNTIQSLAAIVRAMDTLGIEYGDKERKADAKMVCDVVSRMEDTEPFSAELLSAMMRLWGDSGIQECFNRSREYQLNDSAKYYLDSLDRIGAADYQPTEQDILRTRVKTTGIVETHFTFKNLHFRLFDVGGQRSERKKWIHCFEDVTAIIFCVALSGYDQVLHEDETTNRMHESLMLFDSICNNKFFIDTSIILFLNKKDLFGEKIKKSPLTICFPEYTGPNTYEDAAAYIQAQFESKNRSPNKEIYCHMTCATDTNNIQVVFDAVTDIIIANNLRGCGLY
# RGS7-Gao = modulates binding of RGS7 to human Galphao. P09471. Multiplexed bead flow cytometry; actives lie on both sides. binding response (% of control), % at 10 µM. hit rate 0.35% among 220,000; in the data active = binding response below about 49% or above about 150%; inconclusive = no clear call, values can overlap the other calls; inactive = in between;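 note: fluorescent Galphao held in activated GDP-AlF4 state binding bead-coupled RGS7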
# Avidin fluor = avidin bead compound fluorescence profile; hit rate 0.38% among 220,000; Avidin beads, compound fluorescence 488/530 nm, flow cytometry; hits give high values; fluorescence (KMESF) at 10 µM; AID 1775; in the data active = fluorescence above about 47
# RGS4-Gao reg = human RGS4-Galphao interaction regulation; hit rate 0.33% among 220,000; Multiplexed bead flow cytometry, RGS4-Galphao binding; actives lie on both sides; binding response (% of control), % at 10 µM; in the data active = binding response below about 49% or above about 150%; inactive = in between;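 note: fluorescent Galphao activated with aluminum fluoride binding bead-coupled RGS4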
# GSH fluor = compound fluoresces at 488/530 nm on GSH beads. GSH beads flow cytometry, compound fluorescence 488/530 nm; hits give high values. fluorescence (KMESF) at 10 µM. hit rate 0.25% among 190,000; in the data active = fluorescence above about 89;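 note: glutathione beads carrying GST-tagged Bcl family fusion proteins plus one bare bead set; values are compound well signal with DMSO vehicle wells as background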
# RGS16-Gao HTS = modulates binding between human RGS16 and Galphao; O15492+P09471; bead-based flow cytometry RGS16-Galphao binding, fluorescence; actives lie on both sides; binding response (% of control), % at 10 µM; hit rate 0.38% among 220,000;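 note: Galphao activated by GDP with aluminum fluoride before binding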
# Target sequence (O15492 whole entry, looked up): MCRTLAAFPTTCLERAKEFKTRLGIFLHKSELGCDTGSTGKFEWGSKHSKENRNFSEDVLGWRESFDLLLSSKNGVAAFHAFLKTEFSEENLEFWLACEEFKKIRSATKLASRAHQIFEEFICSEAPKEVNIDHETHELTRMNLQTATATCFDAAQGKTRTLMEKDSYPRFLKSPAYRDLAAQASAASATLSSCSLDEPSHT
# Target sequence (P09471 whole entry, looked up): as the sequence (P09471 whole entry, looked up) above
# RGS4-Gao HTS = regulators of human RGS4-Galphao interaction; shares compounds with RGS16-Gao HTS; multiplexed bead flow cytometry, RGS–Galpha-o binding; RGS4–Galpha-o binding response, % at 10 µM; hit rate 99% among 1,600; AID 1504;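 note: fluorescently labeled Galpha-o bound to GDP with aluminium fluoride binding biotinylated RGS beads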
# Avidin counter = counter-screen: compounds disrupting biotin binding to avidin beads. inhibition, % at 10 µM. shares compounds with RGS16-Gao HTS. streptavidin beads, fluorescein-biotin binding, flow cytometry. AID 1783. 1,700 tested, under 10 active;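 active = inhibition above 50%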;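 note: median green fluorescence of gated singlet beads compared with DMSO control wells; 0% = DMSO wells and 100% = complete loss of bead fluorescence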
# RGS8-Gao confirm = RGS8-Galphao interaction regulation, single point confirmation. shares compounds with RGS16-Gao HTS. AID 1836. binding response (% of control), % at 10 µM. bead-based flow cytometry RGS8-Galphao binding, fluorescence; actives lie on both sides. hit rate 3% among 1,700; in the data active = binding response below about 72% or above about 130%; inactive = in between;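 note: Galphao activated as GDP AlF4 complex before binding bead RGS8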
# RGS7-Gao confirm = confirmation of regulators of human RGS7-Galphao interaction | shares compounds with RGS16-Gao HTS | bead-based flow cytometry RGS7-Galphao binding; actives lie on both sides | response (percent of control binding), % at 10 µM | hit rate 7.8% among 1,700 | AID 1837; in the data active = response below about 75% or above about 130%; inactive = in between;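 note: fluorescent Galphao activated with GDP and aluminum fluoride binding bead-coupled RGS7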
# RGS16-Gao conf = confirmation of regulators of human RGS16-Galphao interaction; shares compounds with RGS16-Gao HTS; AID 1838; response (% of control binding), % at 10 µM; hit rate 4% among 1,700; bead-based flow cytometry, RGS16-Galphao binding; actives lie on both sides; in the data active = response below about 74% or above about 130%; inactive = in between;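 note: Galphao activated as the GDP aluminium fluoride complex binding bead-coupled RGS16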
# RGS4-Gao single = confirmation of regulators of human RGS4-Galphao interaction. shares compounds with RGS16-Gao HTS. RGS4-Galphao binding, multiplexed bead flow cytometry; actives lie on both sides. binding response (% of control), % at 10 µM. hit rate 4% among 1,700. AID 1840; in the data active = binding response below about 74% or above about 130%; inactive = in between
# RGS19-Gao single = confirmation of regulators of human RGS19-Galphao interaction | shares compounds with RGS16-Gao HTS | bead-based flow cytometry RGS19-Galphao binding; actives lie on both sides | response (percent of control binding), % at 10 µM | hit rate 5% among 1,700 | AID 1841; in the data active = response below about 50% or above about 160%; inactive = in between;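 note: 100% = no compound control and 0% = blank background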
# Active calls of the source: *; i = inactive; ? = inconclusive; . = no result shown; [ ] = remark or other dose. Shown are actives, neighbours in structure and some others; about 1.2% of the full set was active somewhere. Unless noted, the rule behind the calls is not given here.
SMILES,RGS8-Gao,RGS7-Gao,Avidin fluor,RGS4-Gao reg,GSH fluor,RGS16-Gao HTS,Avidin counter,RGS8-Gao confirm,RGS7-Gao confirm,RGS16-Gao conf,RGS4-Gao single,RGS19-Gao single,others
CC1(C)OC(=O)C(=Cc2ccc(-c3ccc(S(N)(=O)=O)cc3)o2)C(=O)O1,83.2,93.7,6,94.8,65,93.7,-2.2,72.5*,88.3,95.1,93.0,50.5*,
Cc1ccc(SCC(=O)c2ccc(CC(=O)O)s2)cc1,102,?,7,109,.,105,.,.,.,.,.,.,
O=C(CCc1ccccc1)NNC(=O)c1ccc(NC(=O)c2ccccc2)cc1,76.8,85.1,4,82.0,10,2.7*,-2.0,99.1,91.3,96.5,94.0,92.4,RGS4-Gao HTS=82.0*
CC(=O)N1CCCN(Cc2cn(-c3cc(C)ccc3C)nc2-c2ccccc2)CC1,100.2,91.7,12,88.5,14,99.6,.,.,.,.,.,.,
Cc1ccc(N(CC(=O)N2CCN(C3CCCCC3)CC2)S(=O)(=O)c2cccnc2)cc1,134.7,108.1,8,109.0,11,259.8*[activator],.,.,.,.,.,.,RGS4-Gao HTS=109.0*
O=C(Cc1ccccc1)Nc1ccc(SC(F)F)cc1,101.7,100.8,23,100.1,11,105.0,.,.,.,.,.,.,
CN=C1c2cc3c(Br)c(OC)ccc3n2CCN1C,97.5,127.5,16,151.5*[activator],8,153.4,-0.8,103.8,95.0,105.4,99.4,96.0,
CCSc1ccccc1C(=O)NCc1cccnc1,59.0*,81.2,22,94.1,25,100.6,-1.4,99.6,67.4*,90.2,73.5*,84.6,RGS4-Gao HTS=94.1*
CCc1ccc2nc3sc(C(=O)O)cc3cc2c1,89.9,99.5,5,76.2,14,77.7,.,.,.,.,.,.,
O=C(NN=C(Cc1ccccc1)Cc1ccccc1)C1CC1,100.1,97.7,14,99.3,10,97.5,.,.,.,.,.,.,
Cc1ccc(NC(=O)NC(=O)N(C(C)C)S(C)(=O)=O)nc1,118.6,97.9,16,100.2,8,239.1*[activator],.,.,.,.,.,.,RGS4-Gao HTS=100.2*
COc1ccccc1-n1c(-c2ccccc2)n[nH]c1=S,104.5,158.6*[activator],31,105.8,18,110.0,3.8,98.8,176.4*[activator],136.6*[activator],132.7*[activator],156.5*[activator],RGS4-Gao HTS=105.8*
CC(=O)c1ccc(OCCn2cnc3ccccc32)cc1,119.7,109.1,18,112.4,10,192.2*[activator],-0.9,99.6,100.7,101.8,100.6,109.3,RGS4-Gao HTS=112.4*
CCN(CC)S(=O)(=O)c1cccc(C(=O)N/N=C/c2ccc(O)c(O)c2O)c1,50.8*,31.4*,-1,43.1*,1,-60.7,0.9,63.6*,60.7*,57.2*,63.4*,15.6*,
N#CCCN/N=C(/Cc1nc2ccccc2[nH]1)c1cccc(Cl)c1,169.0*[activator],197.6*[activator],9,246.7*[activator],27,223.5*[activator],1.4,94.7,97.4,92.9,95.8,95.9,
Cc1nc2ccccc2nc1N/N=C/c1ccc(O)cc1,99.3,?,7,97.2,.,96.5,.,.,.,.,.,.,
CC1C(=O)CC(c2ccccc2)NC1c1ccccc1 (configuration not stated),125.4,105.9,12,117.1,10,406.6*[activator],-0.6,101.3,102.7,100.0,103.5,102.2,RGS4-Gao HTS=117.1*
CC1CCC2(CC1)NC(=S)N(c1ccccc1)N2 (configuration not stated),101.7,170.6*[activator],125*,139.5,10,104.8,-0.5,94.2,94.3,92.5,95.1,98.2,RGS4-Gao HTS=139.5*
CC(=O)c1ccc(NC(=O)Nc2ccc(Br)cc2C)cc1,87.5,216.5*[activator],76*,204.1*[activator],20,183.9*[activator],0.4,97.8,94.6,100.0,98.6,87.1,
C=C(C)c1cccc(C(C)(C)NC(=O)NCCCN2CCCC2=O)c1,104.0,110.0,16,106.1,22,108.8,.,.,.,.,.,.,
CC(=O)c1ccc(NC(=O)c2ccc(C)c(Br)c2)cc1,92.9,92.4,7,98.4,18,59.6,.,.,.,.,.,.,
Cc1c(NS(=O)(=O)N2CCCC2)c(=O)n(-c2ccccc2)n1C,101.3,102.1,7,97.3,48,95.6,.,.,.,.,.,.,
COCCCNC(=O)c1c(NC(=O)C2COc3ccccc3O2)sc2c1CCCC2 (configuration not stated),84.3,100.2,1,93.2,33,9.7,.,.,.,.,.,.,
Cc1cc(=O)oc2c(CN(CC(C)C)CC(C)C)c(O)ccc12,143.6*[activator],115.2,4,119.4,12,249.5,i,99.2,102.7,100.5,100.9,98.7,RGS4-Gao HTS=119.4*
COC(C[C@@H](O)C[C@H](O)[C@@H](C)OCc1ccccc1)OC,98.8,?,8,104.0,.,101.4,.,.,.,.,.,.,
SMILES,RGS8-Gao,RGS7-Gao,Avidin fluor,RGS4-Gao reg,GSH fluor,RGS16-Gao HTS,Avidin counter,RGS8-Gao confirm,RGS7-Gao confirm,RGS16-Gao conf,RGS4-Gao single,RGS19-Gao single,others
COC(=O)c1cc2c(ccn2-c2ccc(F)cc2)n1CC(C)C,103.2,96.7,10,97.0,10,99.5,.,.,.,.,.,.,
O=C1CCN(c2ccc([N+](=O)[O-])cc2F)CC1,97.6,?,14,94.5,13,93.9,.,.,.,.,.,.,
CC(C)=NOc1nc(N(C)C)nc(N(C)C)n1,130.2,108.2,11,107.7,10,207.6*[activator],-1.5,108.5,102.3,111.2,104.2,100.8,RGS4-Gao HTS=107.7*
CCOC(=O)C1CCN(c2nc3ccccc3n2CC(=O)c2ccccc2)CC1,104.5,97.7,22,98.9,10,100.9,.,.,.,.,.,.,
O=C(CCc1nnc(Cc2c[nH]c3ccccc23)o1)NCC1CC12CCCCC2 (configuration not stated),101.5,101.2,12,102.3,11,102.5,.,.,.,.,.,.,
CC(C)(C)c1ccc(-c2noc(C(=O)NN)n2)cc1,69.4,?,4,82.8,.,13.8*,-0.6,106.8,110.7,105.3,110.4,112.0,RGS4-Gao HTS=82.8*
c1ccc2c(c1)OCCOCCOc1ccccc1OCCOCCO2,145.4*[activator],190.7*[activator],2,187.0*[activator],10,74.5,1.3,108.9,116.2,113.8,104.5,143.0,
CCC(CC)=N/N=C/c1c(O)n(CC)c2cc(C3=NNC(=O)CC3)ccc12,66.8,77.0,12,80.2,16,24.5*,0.7,104.7,100.3,110.2,99.9,109.5,RGS4-Gao HTS=80.2*
